Assay results reported in PubChem BioAssay AID624167 (Sanford-Burnham Center for Chemical Genomics, 2012).

Assay: Peg3 promoter luciferase inhibitors, potency, dose response, cell-based, HeLa, CREF/GAPDH counter-screen panel (AID 624167)
Conditions: CREF/GAPDH counter-screens; run 1, dose range 1, at 100 µM (top of the series)

Row | Structure (SMILES) | inhibition [%]
1 | CCCCCCCn1c(=N)n(CC(=O)c2ccco2)c2ccccc21 | 92.5
2 | COCCCNC(=O)c1ccc(Cn2c(=O)c3ccccc3n(Cc3ccccc3C#N)c2=O)cc1 | 32.3
3 | CCCC(=O)NC(c1ccccc1)c1ccc2cccnc2c1O (centres undefined) | 26.9
4 | CN1CCC2(CC1)N=C(c1ccc(F)cc1)C(=S)N2C(=O)c1ccc(C(C)(C)C)cc1 | 93.1
5 | O=C(COc1ccc2c(c1)CCC2)Nc1ccccn1 | 95.2
6 | O=c1cnnc(N/N=C/c2ccccn2)[nH]1 | 3.68
7 | Cc1ccsc1/C=N/Nc1cccc(C(=O)O)c1 | 95.8
8 | O=C(/C=C/c1ccc(Cl)c([N+](=O)[O-])c1)c1ccc(O)cc1 | 100
9 | C=CCn1c(COc2ccccc2)nnc1SC(C)C(=O)N/N=C/c1cc(Cl)ccc1O (centres undefined) | 65
10 | Clc1ccccc1/C=C/c1nc(-c2ccccn2)no1 | 97.4
11 | Nc1nonc1-n1nnc(C(=O)N/N=C/c2cc(Br)ccc2O)c1CNc1ccccc1 | 70.2
12 | Cc1cc(C(=O)Nc2cccc(C(=O)O)c2)oc1C | 89.9
13 | CCc1ccn2cc(-c3ccc4c(c3)OCO4)nc2c1 | 92.7
14 | Cc1cc(C)c2sc(NNC(=O)c3ccc(S(=O)(=O)N4CCc5ccccc5C4)cc3)nc2c1 | 58.6
15 | O=C(CCl)N1c2ccccc2Sc2ccc3ccccc3c21 | 100
16 | CCCC(=O)NC(c1ccc(C(C)C)cc1)c1ccc2cccnc2c1O (centres undefined) | 54.3
17 | Cc1ccc(/C=C2\SC(=S)N(CCCC(=O)Nc3ccccn3)C2=O)cc1 | 80.2
18 | COc1cccc2c1C(=O)c1c(O)c3c(c(O)c1C2=O)CC(O)(C(C)=NNC(=O)c1ccc(Cl)c(Cl)c1)CC3OC1CC(N)C(O)C(C)O1 (centres undefined) | 92
19 | O=C(O)c1ccc(N/N=C/c2ccc3nccnc3c2)cc1 | 99
20 | CCC(c1ccc(O)c(O)c1)C(CC)c1ccc(O)c(O)c1 (centres undefined) | 99
21 | O=C(Nc1ccccc1C(=O)Nc1nnc(C(F)(F)F)s1)c1ccccc1 | 60.8
22 | CCCn1nc(C(=O)Nc2nc(-c3ccccn3)cs2)c2ccccc2c1=O | 13.9
23 | CCOC(=O)c1c(SCCN2CCCCC2)n(-c2ccccc2)c(=S)n(-c2ccccc2)c1=O | 97
24 | CCCCC(=O)NC(c1ccccc1OC)c1ccc2cccnc2c1O (centres undefined) | 37.8
25 | CC(C)(C)c1ccc(Oc2ccc(N)cc2)cc1 | 90.1

Row | Structure (SMILES) | inhibition [%]
26 | CN=c1sc2c(n1C)C(=O)c1ccccc1C2=O | 89.9
27 | C=CCn1c(C)cc(C(=O)COc2ccc(C)nc2[N+](=O)[O-])c1C | 51.5
28 | COc1ccc(C(NC(C)=O)c2ccc3cccnc3c2O)c(OC)c1 (centres undefined) | -5.47
29 | CN(O)C(=S)c1ccccc1 | 3.97
30 | COc1ccccc1Nc1nc(-c2sc(NC(=O)c3ccco3)nc2C)cs1 | 18
31 | CN(C)CC1CCC/C(=C\c2ccc(OC(=O)c3ccc(Cl)cc3)cc2)C1=O (centres undefined) | 76
32 | COc1ccc(-n2cc(-c3ccccc3)c3c(N4CCOCC4)ncnc32)cc1 | 87.7
33 | CS(=O)(=O)c1ccc(-c2sc3ccccc3c2C#CCCO)cc1 | 90.1
34 | Cc1cc(C)c(C)c(S(=O)(=O)N2CCN(C(=O)c3cc(=O)[nH]c4ccccc34)CC2)c1C | 71.8
35 | CC(/C=C/c1ccccc1)=N/NC(=O)c1cc([N+](=O)[O-])cc([N+](=O)[O-])c1 | 5.41
36 | CC(C)CC1C(=O)N(Cc2cn(Cc3ccco3)nn2)CCS(=O)(=O)N1Cc1ccc(-c2ccc(F)cc2)cc1 (centres undefined) | 60.2
37 | CCC(=O)NC(c1ccc(C)cc1)c1ccc2cccnc2c1O (centres undefined) | 36.2
38 | CCCC(=O)NC(c1ccc(Cl)cc1)c1ccc2cccnc2c1O (centres undefined) | 70.4
39 | COc1cc(/C=C2\SC(=Nc3ccccc3OC)NC2=O)ccc1O | 43.9
40 | O=C(O)c1ccc(N/N=C/c2ccc3c(c2)OCO3)cc1 | 96.9
41 | CS(=O)(=O)Nc1cccc(NC(=O)C2Cc3c(-c4cccc(F)c4)ccnc3O2)c1 (centres undefined) | 74.9
42 | O=C(N/N=C/c1c(O)ccc2ccccc12)c1ccc(CO)nc1 | -8.84
43 | Cc1nc(C)c(C(=O)N/N=C/c2cc(Br)ccc2O)s1 | -7.82
44 | C=CCc1cccc(/C=N/NC(=O)C(C)Nc2cccc(C)c2)c1O (centres undefined) | 29
45 | Cc1ccc(C(C[N+](=O)[O-])Sc2ccc(N)cc2)cc1 (centres undefined) | 98.3
46 | CCN(CC)S(=O)(=O)c1cccc(C(=O)N/N=C(\C)c2ccc(O)cc2O)c1 | -75.3
47 | CC1=NOC(=O)/C1=C\c1ccc(-c2ccccc2Br)o1 | 94.2
48 | CCc1ccc(/C=C2\SC(=S)N(CCCC(=O)NC3=NCCS3)C2=O)cc1 | 79.8
49 | CCCC(=O)NC(c1ccc(C)cc1)c1ccc2cccnc2c1O (centres undefined) | 43.4
